The values below come from PubChem BioAssay (Tox21).

Activity calls are given as the source filed them. Entries that show only a call come without a potency. Calls come from the whole dose curve; as a rule, active = well fitted curve in the direction sought with a large enough effect in the repeat runs; inconclusive = weak or mixed curves; inactive = flat fitted curve, though single readings scatter.

The test in a line: qHTS assay to test for compound auto fluorescence at 535 nm (green) in HEK293 cells (AID 720680). Particulars: green autofluorescence 485/535 nm; series mostly up to 46 µM. On the technique in general: qHTS replaces the single test concentration by a dilution series.
For the molecule `CCN(CC)CCOc1ccc(-c2nc3cc(Cl)ccc3s2)cc1`, the Potency entry is “inactive”. For `O=C(O)CCC/C=C\C[C@@H]1[C@@H](/C=C/[C@@H](O)COc2cccc(C(F)(F)F)c2)[C@H](O)C[C@@H]1O` the value was “inactive”; for `OCC(O)COc1ccc(Cl)cc1` (centres undefined), “inactive”; for `CC(Oc1ccccc1)C(=O)N[C@@H]1C(=O)N2[C@@H]1SC(C)(C)[C@@H]2C(=O)O` (some centres undefined), “inactive”. For `C=CCNC1=C2C[C@@H](C)C[C@H](OC)[C@H](O)[C@@H](C)/C=C(\C)[C@H](OC(N)=O)[C@@H](OC)/C=C\C=C(/C)C(=O)NC(=CC1=O)C2=O` the value was “inactive”. For `COCC(=O)Nc1cc(Sc2ccccc2)ccc1N=C(NC(=O)OC)NC(=O)OC` the value was “inactive”; for `CCCCCCCCCCCCCCCC(=O)OC[C@@H](O)[C@H]1OC[C@H](O)[C@H]1O`, “inactive”. Turning to `CCN(CC)Cc1cc(Nc2ccnc3cc(Cl)ccc23)ccc1O`, the Potency result is “inactive”.

Consider `C=CC[C@@H]1/C=C(\C)C[C@H](C)C[C@H](OC)[C@H]2O[C@@](O)(C(=O)C(=O)N3CCCC[C@H]3C(=O)O[C@H](/C(C)=C/[C@@H]3CC[C@@H](O)[C@H](OC)C3)[C@H](C)[C@@H](O)CC1=O)[C@H](C)C[C@@H]2OC`, for which the Potency result is “inactive”.

On to `CN(C)CCC=C1c2ccccc2C(C)(C)c2ccccc21`, for which the Potency result is “inactive”. In the case of `CN1CC(O)c2cc(N=NC(N)=O)c(O)cc21` (centres undefined), the Potency entry is “inactive”. As to `CCOC(=O)Cc1cccc(-c2cc(CCCCCCc3ccc(O[C@H]4O[C@H](COC(C)=O)[C@@H](OC(C)=O)[C@H](OC(C)=O)[C@@H]4OC(C)=O)c(-c4cccc(CC(=O)OCC)c4)c3)ccc2O[C@H]2O[C@H](COC(C)=O)[C@@H](OC(C)=O)[C@H](OC(C)=O)[C@@H]2OC(C)=O)c1`, the Potency entry was “inactive”. Then `CCCC(=O)O[C@]1(C(=O)COC(C)=O)CC[C@H]2[C@@H]3C[C@H](F)C4=CC(=O)C=C[C@]4(C)[C@@]3(F)[C@@H](O)C[C@@]21C`, with “inactive”. As for `C=C1CC2C3CCC4=CC(=O)C=C[C@]4(C)[C@@]3(F)[C@@H](O)C[C@]2(C)[C@@]1(O)C(=O)COC(C)=O` (some centres undefined), the Potency result was “inactive”. For `C[C@H]1[C@@H](OC(=O)CCC(=O)O)O[C@@H]2OC3(C)CC[C@H]4[C@H](C)CC[C@@H]1[C@@]24OO3` the value was “inactive”; for `OCCO[C@@H]1[C@@H](O)[C@H](O)[C@@H](CO)O[C@@H]1O`, “inactive”; for `CN[C@@H]1[C@H](O[C@H]2[C@H](O[C@H]3[C@H](O)[C@@H](O)[C@H](N=C(N)N)[C@@H](O)[C@@H]3N=C(N)N)O[C@@H](C)[C@]2(O)C=O)O[C@@H](CO)[C@H](O)[C@H]1O`, “inactive”. For `O=C(Cc1cccs1)N[C@@H]1C(=O)N2C(C(=O)[O-])=C(C[n+]3ccccc3)CS[C@H]12` the value was “inactive”; for `Clc1cc(Cl)c(OCC#CI)cc1Cl`, “inactive”. Then `C[N@+]12CCCC[C@@H]1CCC(=C(c1cccs1)c1cccs1)C2`, with “inactive”; and `CC1(O)CCC(C(C)(C)O)CC1` (centres undefined), with “inactive”; and `CC#CCC(C)[C@H](O)/C=C/[C@@H]1[C@H]2c3cccc(CCCC(=O)O)c3O[C@H]2C[C@H]1O` (some centres undefined), with “inactive”.

As for `CCN(CC)CCCC(C)Nc1cc(/C=C/c2ccccc2Cl)nc2cc(Cl)ccc12` (centres undefined), the Potency entry is “inactive”. Regarding `CCCCC(=O)OCC(=O)[C@]1(O)Cc2c(O)c3c(c(O)c2[C@@H](O[C@H]2C[C@H](NC(=O)C(F)(F)F)[C@H](O)[C@H](C)O2)C1)C(=O)c1c(OC)cccc1C3=O`, the Potency entry was “inactive”. Then `CC1(C)S[C@@H]2[C@H](NC(=O)C3(N)CCCCC3)C(=O)N2[C@H]1C(=O)O`, with “inactive”; and `CC[C@]1(O)CC2CN(CCc3c([nH]c4ccccc34)[C@@](C(=O)OC)(c3cc4c(cc3OC)N(C)[C@H]3[C@@](O)(C(N)=O)[C@H](O)[C@]5(CC)C=CCN6CC[C@]43[C@@H]65)C2)C1` (some centres undefined), with “inactive”; and `CC(=O)Nc1ccc(NC(=S)NC(=O)c2ccc(C(C)(C)C)cc2)cc1`, with “inactive”. Then `CO[C@H]1O[C@@H]2O[C@@]3(C)CC[C@H]4[C@H](C)CC[C@@H]([C@H]1C)[C@@]24OO3`, with “inactive”. Consider `OC(CN1CCCCC1)c1cc(-c2ccccc2)on1` (centres undefined), for which the Potency entry was “inactive”. Turning to `CC(C)(C)C1(O)CCN2CC3c4ccccc4CCc4cccc(c43)C2C1` (centres undefined), the Potency entry was “inactive”.

As to `NC[C@@H]1O[C@H](O[C@H]2[C@@H](O)[C@H](O[C@@H]3[C@@H](O)[C@H](N)C[C@H](N)[C@H]3O[C@H]3O[C@H](CO)[C@@H](O)[C@H](O)[C@H]3N)O[C@@H]2CO)[C@H](N)[C@@H](O)[C@@H]1O`, the Potency entry was “inactive”. Then `CN(C)c1ccc(C(=C2C=CC(=[N+](C)C)C=C2)c2c(O)c(S(=O)(=O)[O-])cc3cc(S(=O)(=O)O)ccc23)cc1`, with “inactive”.

Consider `CCN(CC)CCOC(=O)c1ccc(N)cc1Cl`, for which the Potency result was “inactive”. For `CCCCCCCCCCCCCCCCCC(=O)[O][Al]` the value was “inactive”; for `CCC(C)[C@H]1O[C@]2(C=C[C@@H]1C)C[C@@H]1C[C@@H](C/C=C(\C)[C@@H](O[C@H]3C[C@H](OC)[C@@H](O[C@H]4C[C@H](OC)[C@H](NC(C)=O)[C@H](C)O4)[C@H](C)O3)[C@@H](C)/C=C/C=C3\CO[C@@H]4[C@H](O)C(C)=C[C@@H](C(=O)O1)[C@]34O)O2` (some centres undefined), “inactive”; for `CC(C)NCC(O)COc1ccccc1-n1cccc1` (centres undefined), “inactive”. For `CC(C)(C)NC(=O)[C@H]1CC[C@H]2[C@@H]3CC=C4C=C(C(=O)O)CC[C@]4(C)[C@H]3CC[C@]12C` the value was “inactive”; for `CC1=C(/C=C/C(C)=C/C=C/C(C)=C/C=C/C=C(C)/C=C/C=C(C)/C=C/C2=C(C)C(=O)CCC2(C)C)C(C)(C)CCC1=O`, “inactive”; for `CCOC(=O)c1cc(-c2ccccc2)nc2ccc(C)cc12`, “inactive”.
